Compound activity deposited in PubChem BioAssay by National Center for Advancing Translational Sciences (NCATS).
Compounds with a hit are over-represented: about 1.7% of the library has one in this group of screens.
GLP1R cytotox: cytotoxicity counter-screen for GLP-1 receptor inverse agonists. HEK293 cAMP-luciferase reporter cells, luminescence, 24 h. Potency, µM (doses to about 38.3 µM), actives largely listed as inhibitors. hit rate 0.13% among 410,000. AID 624418;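 further: loss of luciferase light is scored as toxicity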
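Compound-treated cells are incubated 24 hr at 37 deg C under 5% CO2 after a 12 hour attachment period, then luciferase detection reagent is added and luminescence is measured following 12 min at room temperature; lowered signal indicates toxicity.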
GLP-1R inv ag: acts as inverse agonist at human GLP-1 receptor | hit rate 1.6% among 410,000 | Potency, µM (highest dose often 38.3 µM), usual class: inhibitors | HEK293 GLP-1R CRE-luciferase, luminescence, 24 h; GLP-1R form is constitutively active | P43220; further: nearly all actives have a fitted effect of over 55% in size
Target sequence (P43220 whole entry, looked up): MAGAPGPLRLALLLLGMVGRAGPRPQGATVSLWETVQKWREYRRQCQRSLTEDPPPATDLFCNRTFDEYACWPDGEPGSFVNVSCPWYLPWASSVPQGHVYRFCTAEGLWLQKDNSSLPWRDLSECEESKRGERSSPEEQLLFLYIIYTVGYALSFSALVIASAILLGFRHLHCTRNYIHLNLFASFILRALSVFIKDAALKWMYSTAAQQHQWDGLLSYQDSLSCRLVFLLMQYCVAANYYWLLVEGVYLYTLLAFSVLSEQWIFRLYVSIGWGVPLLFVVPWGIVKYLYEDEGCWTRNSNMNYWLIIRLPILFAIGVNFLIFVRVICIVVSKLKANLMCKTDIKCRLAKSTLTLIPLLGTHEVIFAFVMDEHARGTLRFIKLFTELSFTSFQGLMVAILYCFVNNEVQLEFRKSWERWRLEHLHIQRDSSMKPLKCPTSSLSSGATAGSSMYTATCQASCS
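GLP-1R inverse agonism mode: basal reporter luminescence in engineered HEK293 cells measured after one day of compound exposure at 37 deg C, with a 12 min room-temperature detection step.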
GLP1R ag: agonists of human GLP-1 receptor; P43220; HEK293 GLP-1R CRE-luciferase, luminescence, 4-6 h; cells express a hypersensitive GLP-1R form; Potency, µM (doses to about 45.6 µM), hits mostly activators; hit rate 0.007% among 380,000
PTHR1 ag: PTHR1 (human) receptor agonism; Q03431; hit rate 0.075% among 410,000; HEK293 GP2 PTHR1 cells, GloSensor cAMP luminescence, 1 h; Potency, µM (series often up to 115 µM), actives largely listed as activators; further: nearly all actives have a fitted effect of over 55% in size
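HEK-293-derived GP2 cells expressing PTHR1 and a GloSensor cAMP reporter, 3,000/well, plated overnight, given luciferin plus IBMX (each 0.5 mM as added) for 1 h at 37 °C, then compound for 1 h at 37 °C. Luminescence was read after 15 min at room temperature.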
Large screens that a line does not name were inactive. The call rests on the fitted dose curve; in most records, active means well fitted curve in the direction sought with a large enough effect; inconclusive means small, poorly fitted or top-dose-only effect, or another doubt; inactive means no such curve, though single readings can be large; an effect the other way counts as inactive or inconclusive.

Cc1ccc(C(=O)OCC(=O)NCc2cccc(Cl)c2)cc1S(=O)(=O)N1CCCCC1	GLP-1R inv ag 5µM
O=C(CSc1nnc(-c2cccs2)n1CC1CCCO1)N1CCCC1 (configuration not stated)	none
COc1cccc(NC(=O)CN(C)C(=O)Cc2ccc3c(c2)CCC3)c1	GLP-1R inv ag inconclusive
Cc1ccc(CNC(=O)C(Cc2ccccc2)NS(=O)(=O)c2ccc(Br)s2)cc1 (configuration not stated)	GLP-1R inv ag 10µM
Nc1c(CC(=O)O)cccc1C(=O)c1ccccc1	none (no result: GLP1R cytotox, GLP-1R inv ag, PTHR1 ag)
Cc1cccc(N2C(=O)C3C4C=CC(CC4)C3C2=O)c1 (configuration not stated)	none
COc1ccccc1CNC(=O)c1cc(-c2ccccc2)nn1Cc1cc(C)no1	GLP-1R inv ag inconclusive
CCOC(=O)CCCCCC(=O)Nc1ccc2c(c1)C(=O)N([C@H](C)CO)C[C@H](C)[C@@H](CN(C)S(C)(=O)=O)OCCCC[C@@H](C)O2	none
Cc1ccc2[nH]cc(C(c3ccccc3)c3ccc(C)s3)c2c1 (configuration not stated)	GLP1R cytotox inconclusive, GLP-1R inv ag inconclusive (no result: GLP1R ag)
Cc1ccc(-c2c(CN3CCN(c4cccc(C(F)(F)F)c4)CC3)csc2C)cc1	none (no result: GLP1R ag)
O=C(NCCS(=O)(=O)N1CCN(c2ccc(F)cc2)CC1)c1cc(=O)c2ccccc2o1	none (no result: GLP1R ag)
Cc1cc(C)nc(N/N=C/c2ccccc2OCc2cccc(Br)c2)n1	GLP1R cytotox 4µM, GLP-1R inv ag 3.5µM
CCOc1ccccc1CN1CCN(C2CCN(c3ccccc3F)CC2)CC1CCO (configuration not stated)	GLP-1R inv ag 11.2µM
O=C(Nc1nnc(SCc2ccc(F)cc2)s1)c1cccnc1Cl	none
CC1(C)CC(N=c2cc(-c3ccccc3)oc3ccc(Cl)cc23)CC(C)(C)N1	GLP-1R inv ag 3.5µM
COc1ccc(NC(=O)c2cccn2-c2nnc(N3CCCCC3)s2)cc1	none (no result: GLP1R ag)
O=C1C=CC2(C=C1)O[C@H](Cc1ccccc1)[C@@H](Cc1ccccc1)O2	GLP1R cytotox 2µM, GLP-1R inv ag inconclusive
CN(C)CCNC(=O)c1cccc2nc3cccc(F)c3nc12	GLP-1R inv ag 6.31µM
CC(SCc1ccccc1)C(=O)N/N=C/c1cc2c(cc1Br)OCO2 (configuration not stated)	GLP-1R inv ag 10µM
Cc1cc(-c2ccccc2)nc(Oc2ccc(C(C)(C)C)cc2)c1S(C)(=O)=O	GLP-1R inv ag inconclusive
COCCNC(=S)N/N=C(\C)c1ccc2cc(OC)ccc2c1	GLP1R cytotox 3.2µM, GLP-1R inv ag inconclusive, GLP1R ag inconclusive
COCCCNCCCCOc1ccc(Br)cc1C	GLP-1R inv ag 2.8µM
Cc1ccc2c(c1)Oc1ccc(NC(=O)CCl)cc1C(=O)N2	GLP1R cytotox inconclusive, GLP-1R inv ag 11µM
Cc1ccc(C)c(N2CCN(CCCNC(=O)c3nnc(Cc4ccc(F)cc4Cl)o3)CC2)c1	none (no result: GLP1R ag)
CN(C)c1ccc(Nc2nc(N)c3ccccc3n2)cc1	GLP-1R inv ag 2µM
O=C1OCCN1C(=O)[C@H]1[C@H](c2ccc([N+](=O)[O-])cc2)C(c2ccccc2)=NN1c1ccc(Br)cc1	GLP-1R inv ag 3.5µM
COc1ccc(Nc2nc(N)c(C(=O)c3ccc(F)cc3)s2)cc1	GLP-1R inv ag inconclusive
CCN(CC)S(=O)(=O)c1ccc2nnn(OCC(=O)Nc3cccc(C#N)c3)c2c1	none
Cc1cc(N2CCN(C(c3ccccc3)c3ccccc3)CC2)n2ncnc2n1	GLP-1R inv ag 11.2µM
Clc1ccccc1NN=Cc1ccccn1	GLP-1R inv ag 4µM
COc1ccccc1C(c1nnnn1CCc1ccccc1)N1CCN(c2ccccc2)CC1 (configuration not stated)	none
Cc1ccc(OCCn2cc(C(=O)c3ccco3)c3ccccc32)cc1C	GLP-1R inv ag 10µM (no result: GLP1R ag)
CCOC(=O)c1cccc(N2C(=O)C3C4C=CC(CC4)C3C2=O)c1 (configuration not stated)	GLP-1R inv ag 3.2µM
Cc1cc(C)c(S(=O)(=O)c2ccccc2)c(OC(=O)c2c(Cl)cc(Cl)cc2Cl)n1	GLP1R cytotox inconclusive, GLP-1R inv ag 7.9µM
Fc1ccc(C(c2nnnn2C2CCCC2)N2CCc3ccccc32)cc1 (configuration not stated)	GLP-1R inv ag inconclusive
CCOc1ccccc1NC(=O)C1CCCN1S(=O)(=O)c1ccc2nc(-c3ccccc3)[nH]c2c1 (configuration not stated)	GLP-1R inv ag inconclusive (no result: GLP1R ag)
Cc1cc(SCC(=O)N2c3ccccc3NC(=O)CC2C)nc2ccccc12 (configuration not stated)	none
CC12CC(NC(=O)N1c1cccc(C(=O)NCc3ccc4c(c3)OCO4)c1)c1cc(Cl)ccc1O2 (configuration not stated)	GLP1R cytotox inconclusive, GLP-1R inv ag 1.6µM
CN(Cc1ccccc1N1CCCC1)C(=O)c1cc2ccccc2o1	GLP-1R inv ag 10µM
Cc1cccc(-n2ccnc2SCC(=O)N2CCCc3ccccc32)c1C	GLP-1R inv ag 11µM
Cc1cc(Cl)ccc1NNC(=O)CCc1ccccc1	GLP-1R inv ag 4.5µM
Cc1cc(C)c(S(=O)(=O)NCC(c2ccco2)S(=O)(=O)c2cccs2)c(C)c1 (configuration not stated)	GLP-1R inv ag inconclusive (no result: GLP1R ag)
CCN(CC)S(=O)(=O)c1ccc2c(c1)N(CC(=O)NCCCN1CCN(c3cc(Cl)ccc3C)CC1)C(=O)CO2	GLP1R cytotox inconclusive, GLP-1R inv ag 11µM
CCC(C(=O)Nc1cc(OC)ccc1OC)n1nc(-c2ccccc2)c2c(c1=O)CCCC2 (configuration not stated)	GLP-1R inv ag 12.6µM (no result: GLP1R ag)
O=C(CCc1ccccc1)NNC(=O)c1cc(Cl)ccc1O	none
CCOc1ccc2nc(N3CCCC(C(=O)NCCc4ccc(OC)cc4OC)C3)sc2c1 (configuration not stated)	GLP-1R inv ag inconclusive (no result: GLP1R ag)
Cc1nc(N/N=C/c2ccccn2)sc1C	GLP1R cytotox 3.5µM, GLP-1R inv ag 2.2µM
Cc1cc(O)c(/C=N/Nc2cccc(Cl)c2)c(=O)o1	GLP-1R inv ag 2.82µM
COc1ccc(CCC(=O)N2c3ccccc3N=C(c3ccc(C(F)(F)F)cc3)C2C(=O)NC(C)(C)C)cc1 (configuration not stated)	GLP-1R inv ag 4.5µM (no result: GLP1R ag)
CCn1c2ccccc2c2nnc(N3CCN(c4ccc(F)cc4)CC3)nc21	none (no result: GLP1R ag)
COc1cc(OC)c(NC(=O)C(C)n2nc(-c3ccc(C)cc3)c3c(c2=O)CCCC3)cc1Cl (configuration not stated)	GLP-1R inv ag inconclusive (no result: GLP1R ag)
NNc1ccc(Cl)nn1	GLP1R cytotox inconclusive, GLP-1R inv ag 10µM
CCN1CCOC(=O)C1CC(=O)Nc1ccc(C)c(Cl)c1 (configuration not stated)	none
O=C(c1ccc2c(c1)OCO2)C1CCCN(Cc2ccc(OC(F)F)cc2)C1 (configuration not stated)	GLP-1R inv ag inconclusive
Cc1nc2ncnn2c(N2CCN(C(c3ccccc3)c3ccccc3)CC2)c1C	none
